# Screening data: PubChem BioAssay, several laboratories
# ssDAF-12 act: activates DAF-12 receptor from parasite S. stercoralis | HEK293 ssDAF-12/GRIP1 lit1-tk-luc reporter, luminescence; % of 3 µM dafachronic acid response | activation, % at 6.8 µM | 1% of 370,000 active;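 active = activation above the mean over all tested compounds plus 3 SD, cut at about 0.9% in these data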
# hgDAF12 agonist: hgDAF-12 agonism, primary luciferase screen; 1.8% of 370,000 active; activation, % at 6.8 µM; HEK293 GAL4-hgDAF12 UAS-luciferase reporter, agonist luminescence; normalized to butyrate control;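 active = activation above a cutoff set at the mean of all screened compounds plus 3 SD, cut at about 10% in these data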
# esBAF inh: blocks esBAF chromatin remodeling in mouse ES cells. Bmi1-luciferase knock-in reporter, 24 h; 100% = twice the neutral-well signal. reporter increase, % at 12.5 µM. 2% of 350,000 active; in the data active = activation above about 40%; inconclusive = no clear call, values can overlap the other calls;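 note: a rise in the Bmi1 reporter signal indicates esBAF inhibition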
# DAX1 StAR inh: blocks DAX1 repression of SF-1 activated StAR promoter. HEK293T StAR-luciferase reporter, SF-1/DAX-1 repression relief. inhibition, % at 6.8 µM. AID 652010. 1.1% of 370,000 active;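 active = inhibition above the mean over all tested compounds plus 3 SD, cut at about 3.6% in these data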;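 note: higher inhibition means more luminescence from relief of DAX-1 repression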
# Wnt bcat act: Wnt/beta-catenin pathway activation; Wnt/beta-catenin reporter cell assay, activator, plate reader; activation, % at 9.35 µM; 1.2% of 300,000 active; in the data active = activation above about 30%, passing the limit was not always enough; inconclusive = no clear call, values can overlap the other calls
# hcDAF12 agonist: activates DAF-12 receptor from parasite H. contortus | activation, % at 6.8 µM | 1.4% of 370,000 active | HEK293 hcDAF-12 lit1-tk-luc reporter, luminescence; 0% DMSO, 100% Δ7-dafachronic acid;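 active = activation above the mean of all tested compounds plus 3 SD, cut at about 5.5% in these data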
# DAX1 inh confirm: confirmation of human DAX1 (NR0B1) inhibitors; shares compounds with DAX1 StAR inh; HEK293T StAR-promoter luciferase reporter, SF-1/DAX-1 repression; inhibition, % at 6.8 µM; 87% of 2,400 active;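 active = inhibition above the average of every tested compound plus 3 SD, cut at about 3.8% in these data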;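 note: active compounds raise luminescence by relieving repression of the StAR reporter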
# Target sequence (P51843 whole entry, looked up): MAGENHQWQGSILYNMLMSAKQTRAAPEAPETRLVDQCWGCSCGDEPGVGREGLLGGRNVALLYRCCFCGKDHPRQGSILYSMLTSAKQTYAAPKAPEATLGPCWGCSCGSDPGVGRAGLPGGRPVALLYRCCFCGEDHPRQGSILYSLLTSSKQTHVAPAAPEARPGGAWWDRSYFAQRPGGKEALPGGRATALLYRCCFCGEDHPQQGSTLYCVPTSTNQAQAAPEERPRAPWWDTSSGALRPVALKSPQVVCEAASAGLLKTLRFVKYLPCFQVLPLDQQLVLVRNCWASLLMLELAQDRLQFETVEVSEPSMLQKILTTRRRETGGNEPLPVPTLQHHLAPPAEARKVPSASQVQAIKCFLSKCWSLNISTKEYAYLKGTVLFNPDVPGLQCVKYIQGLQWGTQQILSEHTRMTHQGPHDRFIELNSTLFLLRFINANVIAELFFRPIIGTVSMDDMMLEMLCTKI
# SF1 mutant ctr: nonselective inhibitor or artifact in SF-1 mutant DAX1 counter-screen | shares compounds with DAX1 StAR inh | HEK293 StAR-luciferase, SF-1 AF2 mutant, luminescence | inhibition, % at 6.8 µM | 78% of 2,400 active;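 active = inhibition above the mean of all tested compounds plus 3 SD, cut at about 3% in these data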
# Numbers stand for hits; i = inactive; ? = inconclusive; nt = no result shown. Only some compounds are listed: those with a hit (about 4.2% of all), similar ones and a draw of the others.
SMILES,ssDAF-12 act,hgDAF12 agonist,esBAF inh,DAX1 StAR inh,Wnt bcat act,hcDAF12 agonist,DAX1 inh confirm,SF1 mutant ctr
Cc1ccc(NC(=O)COC(=O)c2ccc3ncsc3c2)c(C)c1,i,i,i,i,i,i,nt,nt
C[C@H]1CN([C@@H](C)CO)S(=O)(=O)c2ccc(-c3cccnc3)cc2O[C@@H]1CN(C)C(=O)CN(C)C,nt,nt,i,nt,nt,nt,nt,nt
CN1CCCC(OC(=O)c2ccc3c(c2)OCCO3)C1 (configuration not stated),i,i,i,5.4,i,i,6.4,3.2
Cc1ccccc1/C=N\NC(=O)c1ccccc1-n1cccc1,i,i,nt,i,i,i,nt,nt
O=[N+]([O-])c1cccc(-c2nc3ccc([N+](=O)[O-])cc3[nH]2)c1,i,i,nt,i,i,i,nt,nt
CSc1ccccc1OCc1cc(C(=O)N2CCCC(C)C2)no1 (configuration not stated),i,12,62,6.5,51,i,8.3,4.0
O=C(Nc1ccc(Cl)c(Cl)c1)N1CCCCCC1,i,i,nt,5.3,i,i,8.8,4.8
Cc1ccc(NC(=O)c2ccc3c(c2)OCCO3)nc1,i,11.5,i,6.1,?,i,i,i
Cc1ccc2ncc(NC(=O)c3ccc(F)cc3)c(=O)n2c1,i,i,i,i,i,i,nt,nt
C[C@H](CO)N1C[C@H](C)[C@H](CN(C)Cc2ccc(C(F)(F)F)cc2)Oc2ccc(NC(=O)CCN3CCOCC3)cc2C1=O,nt,nt,i,nt,nt,nt,nt,nt
COC(=O)c1cn[nH]c1NC(=S)Nc1ccc(Cl)c(Cl)c1,i,i,i,i,nt,i,nt,nt
O=C(c1cccs1)N1CCN(C(=O)c2cn(-c3ccccc3)nc2-c2ccccc2)CC1,i,i,54,7.7,i,i,5.8,3.4
CCOc1ccc(NC(=O)c2[nH]c(C)c(C(C)=O)c2C)cc1,i,i,i,i,i,i,nt,nt
Cc1nc2ccccc2c(=O)n1/N=C/c1ccc(N(C)C)cc1,i,i,i,i,i,i,nt,nt
Cn1c2ccccc2c(=O)c2cc(NCCCN3CCOCC3)ccc21,i,11,i,5.1,i,i,15,10
COC(=O)C1=CN(c2ccc(C(C)(C)C)cc2)C(N)=C(C#N)C1c1cccc2ccccc12 (configuration not stated),i,i,nt,5.2,i,i,i,i
Cc1c(C(=O)NCCCN2CCCCC2)oc2ccc3c(c12)C(O)CC1(CCCCC1)O3 (configuration not stated),i,i,i,5.7,i,i,i,i
Cc1cc(C)cc(C(=O)Nc2ccc(N3CCCC3)cc2)c1,i,12,nt,4.5,i,i,13,5.8
O=C(NCc1ccccc1F)[C@H]1[C@H](CO)[C@H]2Cn3c(cccc3=O)[C@H]2N1CC1CCCC1,nt,nt,i,nt,nt,nt,nt,nt
O=C(Nc1ccc2ccccc2c1)c1cnccn1,i,11,i,5.5,?,6.4,14,7.9
C[C@@H]1CN([C@@H](C)CO)C(=O)Cc2cc(NS(=O)(=O)c3cccs3)ccc2O[C@@H]1CN(C)C(=O)NC1CCCCC1,nt,nt,i,nt,nt,nt,nt,nt
O=C(Nc1ccc(CSc2ccccc2)cc1)c1ccco1,i,13,52,5.5,i,i,8.4,5.5
Cc1noc(C)c1NC(=O)Nc1ccc2c(c1)C(=O)N(C)[C@@H]1CC[C@@H](CC(=O)N(C)C)O[C@H]1CO2,nt,nt,i,nt,nt,nt,nt,nt
COc1ccccc1NC(=O)Nc1ccc2c(c1)nc(C)n2C,i,13,nt,6.0,i,i,17,9.7
O=C(NC1CCCCC1)c1ccc(-c2cccc([N+](=O)[O-])c2)o1,i,i,nt,7.9,32,i,11,4.1
SMILES,ssDAF-12 act,hgDAF12 agonist,esBAF inh,DAX1 StAR inh,Wnt bcat act,hcDAF12 agonist,DAX1 inh confirm,SF1 mutant ctr
Nc1ccc(-c2nc3cc(N)ccc3s2)cc1,1.0,21,i,4.8,i,6.5,11,4.2
CCOC(=O)[C@]12CCCCC/C=C\1N(Cc1ccc(OC)cc1)C(=O)[C@H]2CC(=O)NCCCOC,i,i,nt,5.2,nt,i,i,i
O=C(Nc1nccs1)c1ccc(N2CCOCC2)c([N+](=O)[O-])c1,i,i,i,7.0,42.6,i,8.4,5.4
Cc1[nH]c2ccc(C(=O)N3CCCCC3)cc2c1C,i,11,nt,6.3,i,i,9.5,3.6
CS(=O)(=O)c1cccc(C(=O)Nc2ccc(-c3nc4ccccc4[nH]3)cc2)c1,i,i,i,7.2,i,i,6.7,i
CCOC(=O)c1ccc(NC(=O)N2CCc3ccccc32)cc1,i,18.5,68.4,4.8,40.3,i,10.8,7.9
O=C(CCSc1ccc(Cl)cc1)NC1CCCCC1,i,i,nt,i,nt,i,nt,nt
COc1cccc(NC(=O)C(=O)N/N=C(\C)CC(=O)Nc2ccc(NC(C)=O)cc2)c1,i,13,i,5.8,i,i,5.9,5.8
CCOC(=O)c1c(N)n[nH]c1-c1ccc(OC)cc1,i,i,i,i,nt,i,nt,nt
CC(C)CC#Cc1ccc2c(c1)O[C@@H](CN(C)C(=O)c1ccccc1F)[C@H](C)CN([C@@H](C)CO)S2(=O)=O,nt,nt,i,nt,nt,nt,nt,nt
CNC[C@H]1Oc2c(NC(=O)C3CCCCC3)cccc2C(=O)N([C@@H](C)CO)C[C@H]1C,nt,nt,i,nt,nt,nt,nt,nt
CCCC(=O)Nc1ccc2c(c1)C(=O)N(C)[C@H]1CC[C@@H](CC(=O)NCCc3ccccc3)O[C@@H]1CO2,nt,nt,i,nt,nt,nt,nt,nt
Cc1cc(C)c2nc(N3CCN(C(=O)c4ccco4)CC3)sc2c1,i,i,53.6,5.0,i,i,4.4,i
C[C@H](NS(=O)(=O)c1ccc(Cl)cc1)C(=O)OCC(=O)Nc1cc(S(=O)(=O)N2CCOCC2)ccc1Cl,i,i,i,7.7,i,i,i,i
Cc1ccc(C)c(Cn2nnc(C(=O)Nc3ccc4c(c3)OCCO4)c2N)c1,i,i,64,4.6,i,i,i,3.6
COC(=O)[C@H]1[C@H](CO)[C@H]2Cn3c(ccc(C4=CCCC4)c3=O)[C@H]2N1C(=O)C1CCC1,nt,nt,i,nt,nt,nt,nt,nt
COc1ccc(Nc2nc3ccccc3s2)cc1,i,26.8,nt,5.5,nt,i,12.2,7.3
COc1cc(/C=C(\C#N)C(=O)Nc2ccccc2F)ccc1OCCN1CCOCC1,i,i,nt,4.5,i,i,5.0,i
COc1ccc(OCc2nc3ccccc3[nH]2)cc1,i,i,i,5.7,nt,i,13,8.4
CCc1ccc(NC(=O)N2CCCCCC2)cc1,i,i,?,5.2,i,i,9.8,7.0
O=C(C[C@H]1C[C@H](C(=O)N2CCOCC2)[C@@]2(CCC3CCCC3)c3[nH]c4cc(-c5ccco5)ccc4c3CCN2C1=O)NCCc1ccccn1,i,i,i,4.6,i,i,i,i
CC(C)C[C@@H](CN1CCC[C@@H]1CN1C(=S)NC[C@@H]1Cc1ccccc1)N1C[C@H](Cc2ccc(O)cc2)N(CC2CCCCCC2)C1=S,i,i,i,5.0,i,i,i,i
